Data taken from PubChem BioAssay.
Activity calls are given as the source filed them. Unless noted, the rule behind the calls is not given here.

Key:
[1] = compound effects on lung adenocarcinoma cell viability – A549, calcein-AM fluorescence, 48 h, basal, profiling panel (AID 1162); conditions: higher = more signal; note: test concentration not given here
[2] = compound effects on differentiated 3T3-L1 adipocyte viability – cell-based, 3T3-L1 adipocytes, calcein-AM fluorescence, 48 h, basal, profiling panel (AID 1163); conditions: 3T3-L1 adipocytes viability, higher = more signal; note: test concentration not given here
[3] = compound effects on hepatocellular carcinoma cell viability – HepG2, calcein-AM fluorescence, 48 h, basal, profiling panel (AID 1164); conditions: higher = more signal; note: test concentration not given here
[4] = compound effects on multiple myeloma cell viability – MM1S, calcein-AM fluorescence, 48 h, basal, profiling panel (AID 1165); conditions: higher = more signal; note: test concentration not given here
[5] = calcein-AM signal in unstimulated myeloma cells – cell-based, calcein-AM fluorescence, 48 h, PK04 Diversity Set, profiling panel (AID 1166); conditions: RPMI8226 myeloma viability, higher = more signal;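 note: cells grown under basal conditions without added stimulus; test concentration not given here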
[6] = JC-1 mitochondrial signal, unstimulated HepG2 cells – cell-based, JC-1 fluorescence, 24 h, 100 nL compound, profiling panel (AID 1167); conditions: HepG2 mitochondrial potential, higher = more signal; note: test concentration not given here
[7] = JC-1 mitochondrial signal, unstimulated adipocytes – cell-based, JC-1 fluorescence, 3T3-L1 adipocytes, 24 h, 100 nL compound, profiling panel (AID 1168); conditions: JC-1 mitochondrial fluorescence, higher = more signal, called active from +8 up or from −8 down; note: test concentration not given here
[8] = JC-1 mitochondrial signal, unstimulated myeloma cells – cell-based, JC-1 fluorescence, RPMI8226, 24 h, 100 nL compound, profiling panel (AID 1169); conditions: JC-1 mitochondrial potential fluorescence, higher = more signal; note: test concentration not given here
[9] = JC-1 mitochondrial signal, unstimulated MM1S myeloma – cell-based, JC-1 fluorescence, 24 h, 100 nL compound, profiling panel (AID 1170); conditions: MM1S mitochondrial potential, higher = more signal; note: test concentration not given here
[10] = resazurin metabolic signal in A549 cells – cell-based, resazurin fluorescence, 24 h, PK04 Diversity Set, profiling panel (AID 1171); conditions: A549 viability, higher = more signal, called active from +8 up or from −8 down; note: test concentration not given here
[11] = resazurin metabolic signal in HepG2 cells – cell-based, resazurin fluorescence, 24 h, PK04 Diversity Set, profiling panel (AID 1172); conditions: HepG2 viability, higher = more signal; note: test concentration not given here
[12] = budding yeast growth changes without added modifier – OD600, strain BY4716, 24 h, basal condition, primary screen (AID 1173); conditions: S. cerevisiae BY4716 growth, OD600, 24 h; higher = more signal, called active from +8 up or from −8 down
[13] = viability profiling in MM1S myeloma cells – cell-based, resazurin fluorescence, basal, 24 h, PK04 Diversity Set, profiling panel (AID 1174); conditions: higher = more signal, called active from +8 up or from −8 down; note: test concentration not given here
[14] = target: Dihydroorotate dehydrogenase (quinone), mitochondrial (Plasmodium falciparum (isolate 3D7)) (UniProt Q08210); test: inhibition of P. falciparum DHODH – biochemical, C-terminal His tag, absorbance 600 nm, primary screen (AID 1175); conditions: PfDHODH enzyme, DCIP absorbance 600 nm; higher = more signal, called active from +8 up or from −8 down;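 note: recombinant parasite enzyme with a five histidine tag at its C terminus; test concentration not given here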
[15] = inhibition of PAO1 biofilm formation – strain PAO1, LB-PBS medium, absorbance 600 nm, primary screen (AID 1176); note: test concentration not given here; conditions: P. aeruginosa PAO1 growth/biofilm, A600, 12 h; higher = more signal
[16] = growth modulation of vineyard yeast isolate – strain RM11-1a, OD600, basal, 24 h, primary screen (AID 1177);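 note: cultures grown under basal conditions with no added stressor; test concentration not given here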; conditions: S. cerevisiae RM11-1a growth, OD600, 24 h; higher = more signal, called active from +8 up or from −8 down
[17] = growth of efflux-deficient E. coli DRC39 – strain DRC39, OD650, 24 h, E. coli filamentation inducers, primary screen (AID 1178);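 note: growth measured as culture turbidity by optical density at 650 nm; test concentration not given here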; conditions: E. coli DRC39 acrAB, higher = more signal, called active from +8 up or from −8 down
[18] = growth of efflux-deficient E. coli DRC39 – strain DRC39, OD650, 48 h, E. coli filamentation inducers, primary screen (AID 1179);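 note: screen aims at cell division blockers that make cells filament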; conditions: E. coli DRC39 delta-acrAB growth, higher = more signal, called active from +8 up or from −8 down
[19] = viability profiling in RPMI8226 myeloma cells – cell-based, resazurin fluorescence, basal, 24 h, PK04 Diversity Set, profiling panel (AID 1180); conditions: higher = more signal;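 note: RPMI8826 multiple myeloma cell line at 5000 cells per well; test concentration not given here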
[20] = target: E3 ubiquitin-protein ligase XIAP (Homo sapiens) (UniProt P98170); test: small molecules binding XIAP protein – biophysical, small-molecule microarray, fluorescence 635 nm, primary screen (AID 1181); conditions: higher = more signal;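 note: score merges 667 nm emission and signal to noise over triplicate slides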
E3 ubiquitin-protein ligase XIAP (Homo sapiens), sequence (P98170 whole entry, looked up): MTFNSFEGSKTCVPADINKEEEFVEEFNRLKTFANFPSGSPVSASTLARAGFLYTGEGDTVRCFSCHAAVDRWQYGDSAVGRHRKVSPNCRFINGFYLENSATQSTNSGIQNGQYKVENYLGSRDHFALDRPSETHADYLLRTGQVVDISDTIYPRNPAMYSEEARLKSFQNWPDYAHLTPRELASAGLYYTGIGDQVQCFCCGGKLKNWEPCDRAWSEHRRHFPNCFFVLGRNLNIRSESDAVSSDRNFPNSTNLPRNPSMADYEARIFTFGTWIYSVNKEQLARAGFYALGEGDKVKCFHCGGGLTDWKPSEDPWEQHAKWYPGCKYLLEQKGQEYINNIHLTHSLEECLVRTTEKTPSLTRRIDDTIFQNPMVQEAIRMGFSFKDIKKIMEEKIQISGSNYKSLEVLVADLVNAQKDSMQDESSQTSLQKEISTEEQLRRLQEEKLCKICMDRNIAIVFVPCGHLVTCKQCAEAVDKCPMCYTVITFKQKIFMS

Dihydroorotate dehydrogenase (quinone), mitochondrial (Plasmodium falciparum (isolate 3D7)), sequence (Q08210 whole entry, looked up): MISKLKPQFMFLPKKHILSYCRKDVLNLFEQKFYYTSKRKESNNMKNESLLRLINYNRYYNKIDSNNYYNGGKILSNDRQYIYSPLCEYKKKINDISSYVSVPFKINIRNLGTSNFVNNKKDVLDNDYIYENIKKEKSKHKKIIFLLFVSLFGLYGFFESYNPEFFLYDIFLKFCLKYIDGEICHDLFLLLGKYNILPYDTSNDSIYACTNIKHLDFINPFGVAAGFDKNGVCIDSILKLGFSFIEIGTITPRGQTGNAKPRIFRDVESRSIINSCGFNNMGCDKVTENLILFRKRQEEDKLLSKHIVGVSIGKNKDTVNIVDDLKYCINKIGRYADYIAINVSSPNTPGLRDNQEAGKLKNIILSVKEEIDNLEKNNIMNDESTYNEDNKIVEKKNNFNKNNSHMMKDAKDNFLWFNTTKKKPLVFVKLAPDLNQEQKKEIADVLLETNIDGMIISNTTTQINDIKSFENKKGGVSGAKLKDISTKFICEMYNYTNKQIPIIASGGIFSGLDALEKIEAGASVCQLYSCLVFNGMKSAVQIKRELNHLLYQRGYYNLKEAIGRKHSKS

Structure (SMILES) | z-score [1] | z-score [2] | z-score [3] | z-score [4] | z-score [5] | z-score [6] | z-score [7] | z-score [8] | z-score [9] | z-score [10] | z-score [11] | z-score [12] | z-score [13] | composite z-score [14] | z-score [15] | z-score [16] | z-score [17] | z-score [18] | z-score [19] | composite z-score [20]
COc1ccc(NN2C(C(O)c3ccccn3)C=CC3C(=O)N(C4CCCCC4)C(=O)C32)cc1 (stereo not given) | -0.834 | 0.23 | 1.44 | -1.3 | -3.2 | -0.645 | -0.089 (inactive) | 0.201 | -1.51 | 0.342 (inactive) | 1.64 | -0.774 (inactive) | 0.583 (inactive) | 1.25 (inactive) | 0.574 (inactive) | 0.219 (inactive) | -0.416 (inactive) | 0.824 (inactive) | 0.974 | -0.308
O=C1C[C@@](C(=O)NCC(F)(F)F)(c2ccc([N+](=O)[O-])cc2)[C@@H](c2ccc(CO)cc2)N1C1CCCCC1 | -0.113 | -1.03 | 0.268 | -1.34 | 0.258 | 0.0995 | -1.12 (inactive) | 0.685 | 0.0421 | 0.423 (inactive) | -0.289 | -0.693 (inactive) | -0.39 (inactive) | -0.356 (inactive) | 0.416 (inactive) | -0.815 (inactive) | 0.659 (inactive) | 0.0421 (inactive) | -0.12 | -0.209
C=C(COC)/C(=C/C[C@@H](OC(=O)c1ccncc1)c1cccc(OCCO)c1)c1cnc2ccccc2c1 | 0.0954 | 0.542 | -1.03 | -2.17 | -0.307 | 0.862 | -1.76 (inactive) | 0.187 | 0.276 | -0.634 (inactive) | -0.464 | -17.3 (active) | -0.835 (inactive) | -6.7 (inactive) | 1.17 (inactive) | -5.29 (inactive) | -0.451 (inactive) | -0.318 (inactive) | -0.526 | 0.594
CCCCC(=C=CC[C@@H](O)c1ccc(OCCO)cc1)C[C@@H](O)COCc1ccccc1 | 2.64 | 0.716 | 2.15 | -1.35 | -0.586 | 0.605 | -0.0104 (inactive) | 0.178 | -1.18 | 0.812 (inactive) | 0.931 | -5.91 (inactive) | -0.301 (inactive) | -2.29 (inactive) | 0.637 (inactive) | -3.31 (inactive) | 1.9 (inactive) | 1.55 (inactive) | -0.342 | 0.124
C=CCNC(=O)[C@@H]1[C@H]2C(=O)O[C@H](c3ccccc3)[C@H](c3ccccc3)N2[C@H](c2ccccc2OCCO)[C@@]12C(=O)N(C(=O)OCCOC)c1ccc(C#CC3=CCCCC3)cc12 | 0.428 | 1.16 | -0.555 | -2.48 | -2.4 | -0.149 | 1.74 (inactive) | -1.01 | -1.82 | -0.996 (inactive) | 0.402 | 0.466 (inactive) | -1 (inactive) | -0.458 (inactive) | 2.19 (inactive) | 1.08 (inactive) | 0.368 (inactive) | 0.628 (inactive) | -1.31 | 0.0683
CC(C)CCC[C@@H](C)[C@H]1CC[C@@]2(C)C3=C(CC[C@]12C)[C@@]1(C)CC[C@H](OC(=O)c2ccc(Br)cc2)C(C)(C)C1CC3 (stereo not given in full) | 0.986 | 0.889 | 2.04 | 0.109 | -0.269 | 1.14 | 0.599 (inactive) | 0.717 | -0.902 | -0.255 (inactive) | 1.05 | -0.149 (inactive) | 0.345 (inactive) | -1.4 (inactive) | 0.0694 (inactive) | -1.7 (inactive) | 0.998 (inactive) | 1.07 (inactive) | 0.766 | 0.0223
COCCOC(=O)N1C(=O)[C@@]2(c3cc(C#CC4=CCCCC4)ccc31)[C@H](c1ccc(O)cc1)N1[C@H](c3ccccc3)[C@H](c3ccccc3)OC(=O)[C@H]1[C@@H]2C(=O)Nc1nc2ccccc2s1 | -0.0695 | -0.898 | 0.0669 | -1.01 | -1.65 | -2.79 | -0.451 (inactive) | -0.941 | -0.887 | -0.304 (inactive) | -0.477 | 0.175 (inactive) | 0.0007 (inactive) | -0.399 (inactive) | 1.44 (inactive) | 0.297 (inactive) | -0.61 (inactive) | 0.0717 (inactive) | -0.0867 | 0.0114
COc1cc2c(cc1OC)CN(C(=O)[C@@H]1[C@H]3C(=O)O[C@H](c4ccccc4)[C@H](c4ccccc4)N3[C@H](c3ccccc3OCCO)[C@@]13C(=O)Nc1ccc(C#CC4(O)CCCCCC4)cc13)CC2 | 0.74 | -0.277 | 0.711 | -0.292 | -1.88 | -0.612 | 1.3 (inactive) | -0.792 | -1.31 | -0.373 (inactive) | 0.529 | 0.882 (inactive) | -2.17 (inactive) | 0.44 (inactive) | 2.03 (inactive) | 3.23 (inactive) | -0.236 (inactive) | 1.01 (inactive) | 0.284 | -0.11
COc1ccc([Si](C)(C)[C@H]2[C@H](CC(=O)N3Cc4ccccc4C[C@H]3CO)O[C@@]3(C(=O)N(Cc4cccc(N5CCCCC5=O)c4)c4ccccc43)[C@@H]2C)cc1 | -0.463 | 0.785 | -0.229 | -1.87 | -3.08 | -0.189 | -0.198 (inactive) | -1.07 | -1.46 | -0.646 (inactive) | -0.376 | -0.704 (inactive) | -2.39 (inactive) | -0.614 (inactive) | 1.42 (inactive) | 0.662 (inactive) | -0.235 (inactive) | -0.435 (inactive) | -1.74 | 0.208
